Sampled rows, rich in hits. Any-hit rate of the full collection: about 12%.
PLK1 PBD inh: blocks phosphopeptide binding to human PLK1 polo-box domain; P53350; Plk1 PBD binding of FITC phosphopeptide, fluorescence polarization; Potency, µM, without a hit: max response, negative = inhibition, hits mostly inhibitors; 2.8% of 360,000 active; AID 720504; note: potency is the fitted concentration of half-maximal effect; series mostly up to about 57 µM; % is set by controls: 0 for no effect and ±100 for the full control effect; nearly all actives have a fitted effect of over 65% in size
G9a inh: G9a (human) methyltransferase inhibition | Q96KQ7 | G9a H3K9 monomethylation, AlphaScreen, 2 h | Potency, µM (highest dose often 102 µM), for inactives: top-dose activity, negative = inhibition, actives largely listed as inhibitors | 8.8% of 350,000 active; note: potency is the fitted concentration of half-maximal effect; % is set by controls: 0 for no effect and ±100 for the full control effect; nearly all actives have a fitted effect of over 75% in size
Target sequence (Q96KQ7 913-1193 limits assumed): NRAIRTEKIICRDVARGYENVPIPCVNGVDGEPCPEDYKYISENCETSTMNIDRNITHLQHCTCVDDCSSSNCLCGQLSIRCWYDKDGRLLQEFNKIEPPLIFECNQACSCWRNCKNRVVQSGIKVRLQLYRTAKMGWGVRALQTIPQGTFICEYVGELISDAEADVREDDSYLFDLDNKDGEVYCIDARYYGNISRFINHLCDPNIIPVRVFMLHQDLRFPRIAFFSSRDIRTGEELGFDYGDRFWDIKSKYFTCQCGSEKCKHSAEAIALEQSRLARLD
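AlphaScreen read-out: biotin-H3K9 peptide (500 nM) methylation by 20 nM enzyme with 20 uM SAM, 2 h at room temperature after 15 min compound preincubation; anti-monomethyl H3K9 antibody plus donor/acceptor beads, 10 min dark.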
JMJD2A Tudor: JMJD2A Tudor domain (human) inhibition; O75164; AlphaScreen JMJD2A-Tudor / H3K4me3 peptide binding; Potency, µM (series often up to 114 µM), without a hit: at the top dose activity change, negative = inhibition, actives largely listed as inhibitors; 4.4% of 390,000 active; AID 504339; note: potency is the fitted concentration of half-maximal effect; % is set by controls: 0 for no effect and ±100 for the full control effect; nearly all actives have a fitted effect of over 50% in size
PI5P4Ka inh: inhibitors of human PI5P4K alpha; PI5P4Kalpha enzyme, ADP-Glo luminescence, 60 min; active compounds read low; max response, %; 1.2% of 330,000 active; active = max response of -50% or lower; inconclusive = between -30% and -50%; inactive = -30% or higher; note: value at the top dose of about 77 µM; % is set by controls: 0 for no effect and ±100 for the full control effect
Target sequence (P48426 whole entry, looked up): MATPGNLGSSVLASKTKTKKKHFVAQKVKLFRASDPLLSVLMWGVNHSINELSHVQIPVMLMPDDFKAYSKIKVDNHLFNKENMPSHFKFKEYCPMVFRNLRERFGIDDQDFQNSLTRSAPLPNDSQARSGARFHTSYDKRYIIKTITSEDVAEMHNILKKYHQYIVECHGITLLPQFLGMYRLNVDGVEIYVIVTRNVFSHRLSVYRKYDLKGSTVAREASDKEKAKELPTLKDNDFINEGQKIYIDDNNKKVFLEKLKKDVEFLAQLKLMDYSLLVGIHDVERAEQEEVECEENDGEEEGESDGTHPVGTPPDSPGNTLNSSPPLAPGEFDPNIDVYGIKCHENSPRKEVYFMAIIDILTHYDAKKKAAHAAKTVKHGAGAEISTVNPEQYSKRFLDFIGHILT
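Enzyme plus substrate dispensed, test compounds pinned in, then ATP (5 microM final) added. After 60 min at RT, ADP-Glo reagent 1 for 45 min and reagent 2 for 30 min preceded luminescence imaging.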
HP1b chromo inh: HP1-beta chromodomain-methylated histone interaction inhibition | Potency, µM (series often up to 114 µM), without a hit: at the top dose activity change, negative = inhibition, hits mostly inhibitors | P83916 | AlphaScreen HP1-beta / biotin-H3K9me3 peptide binding | AID 540317 | 0.56% of 390,000 active; note: potency is the fitted concentration of half-maximal effect; nearly all actives have a fitted effect of over 70% in size
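Compound inhibition of the preformed complex between 50 nM HP1-beta and 50 nM biotinylated H3K9me3 peptide was read by AlphaScreen. Buffer was PBS pH 7.4 with 0.01% Tween-20. Incubations ran 30 min at room temperature, with 10 ug/mL donor/acceptor beads.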
BAZ2B block: blocks human BAZ2B. AID 504333. AlphaScreen BAZ2B-H3K14Ac peptide displacement. Q9UIF8. 4.4% of 360,000 active. Potency, µM (titrated, usually from 114 µM), inactives show at the top dose activity change, negative = inhibition, most hits filed as inhibitors; note: potency is the fitted concentration of half-maximal effect; % is set by controls: 0 for no effect and ±100 for the full control effect; nearly all actives have a fitted effect of over 60% in size
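Complex of BAZ2B and biotin-H3K14Ac (50 nM apiece) forms over 30 min at RT, then faces library compounds up to 110 uM for another 30 min; AlphaScreen beads added, 20 min dark incubation, luminescence read.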
Numbers without * were called inactive; u = inconclusive; x = no result given; [ ] = remark or other dose. Unless noted, calls come from the whole dose curve; as a rule, active = well fitted curve in the direction sought with a large enough effect; inconclusive = small, poorly fitted or top-dose-only effect, or another doubt; inactive = no such curve, though single readings can be large; an effect the other way counts as inactive or inconclusive.

SMILES	PLK1 PBD inh	G9a inh	JMJD2A Tudor	PI5P4Ka inh	HP1b chromo inh	BAZ2B block
COCCSc1ccccc1C(=O)NCCc1ccccc1	-11%	18µM*	-8%	-1	30%	-2%
CCOC(=O)C1CCN(C(=O)CS(=O)Cc2nc(-c3ccc(C)cc3)oc2C)CC1 (configuration not stated)	u	28µM*	-14%	-12	18%	3%
CCCCc1ccc(C2C3=C(CC(C)(C)CC3=O)NC3=C2C(=O)c2ccccc23)cc1 (configuration not stated)	-14%	u	u	8	u	u
Cc1ccc(CN2C(=O)CSCC2(C)C(=O)NC(C)C)cc1 (configuration not stated)	-2%	x	x	-2	x	x
CCN(Cc1ccccc1)S(=O)(=O)c1ccc(C(=O)N(CCCN(C)C)c2nc3cc4c(cc3s2)OCCO4)cc1	-2%	40µM*	45µM*	1	u	35µM*
Oc1ccc(Cl)cc1C1=NNC(c2cc(Br)cc3c2OCOC3)C1 (configuration not stated)	-16%	-41%	-31%	-2	33%	-31%
CC(=O)c1c(C)nc(-c2ccc(Cl)cc2)nc1N=CN(C)C	3%	3.5µM*	u	1	17%	79µM*
CNc1snc(C)c1C(=O)OC(C)C(=O)NCc1ccccc1 (configuration not stated)	1%	u	u	-7	27%	-6%
COc1cccc(/C=C2\SC(=S)N(CCCC(=O)N3CCCC3)C2=O)c1	-9%	40µM*	45µM*	3	u	32µM*
S=C(Nc1ccccc1Cl)N1CCCCC1	-6%	9%[59 µM]	-4%	7	30%	-1%
CCc1ccc(Nc2ccc(S(=O)(=O)N3CCOCC3)cc2[N+](=O)[O-])cc1	-16%	28µM*	11µM*	-2	u	11µM*
Cc1ccc(S(=O)(=O)NN=Cc2c(O)ccc3ccccc23)cc1	-13%	x	x	-2	x	x
COc1cccc(-n2c(C)cc(/C=C3\C(=N)N4N=C(CC(=O)N5CCOCC5)SC4=NC3=O)c2C)c1	-2%	-5%	-2%	0	16%	50µM*
O=C(CN1c2ccc(Br)cc2-c2ccccc2S1(=O)=O)N1CCCCC1	x	-22%[59 µM]	-15%	x	27%	-19%
CC(=O)c1cccc(NC(=S)NC(=O)c2cccc(C)c2)c1	-12%	25µM*	u	-3	-14%	-37%
Cc1ccc(N=C2C(=O)Nc3ccccc32)cc1C	-10%	20%[0.501 µM]	-20%	3	-4%	-1%
O=C(NCc1ccccc1)c1ccc2c(=O)[nH]c3c(C(=O)NCC4CCCO4)sc(=S)n3c2c1 (configuration not stated)	u	45µM*	u	-17	u	40µM*
CCn1c(/C=C\c2ccccc2C)nc2ccccc2c1=O	-7%	112%	54%	9	96%	10%
COc1ccc(NC(=O)CN(C)CC(=O)Nc2ccccc2SC)cc1	-15%	8.9µM*	32µM*	-6	u	20µM*
CCc1ccc(/C=C2/C(=O)N(C)C(=S)N2CC(=O)OC)s1	u	35µM*	-20%	2	21%	-22%
Nc1cc(N)nc(SCC(=O)NCc2ccco2)n1	1%	-11%	0%	-1	27%	u
COc1ccc(-c2sc3cc4c(cc3c2C#CC2(O)CCCCC2)OCO4)cc1	-5%	4%[0.501 µM]	-15%	23	39%	u
N#CCSc1ccccc1NC(=O)CN1C(=O)C2CC=CCC2C1=O (configuration not stated)	-6%	45µM*	-16%	-16	10%	11%
O=C(COC(=O)C1CCN(c2ccc(C(F)(F)F)cn2)CC1)Nc1ccc(F)cc1[N+](=O)[O-]	-10%	11µM*	u	8	u	u
COCCN(C(=O)COC(=O)c1nc(Cl)ccc1Cl)c1c(N)n(Cc2ccccc2)c(=O)[nH]c1=O	-5%	-4%	-8%	1	44%	8%
SMILES	PLK1 PBD inh	G9a inh	JMJD2A Tudor	PI5P4Ka inh	HP1b chromo inh	BAZ2B block
C=C(Cl)COc1cc(C)cc2oc(=O)cc(CC)c12	-4%	1%	4%	5	44%	-3%
O=C1CCN(C(=O)Nc2ccccc2Cl)N1	-7%	10µM*	u	-7	2%	2%
CCCCNC(=O)c1onc(CSc2ccc(F)cc2)c1C(=O)O	-17%	-10%[0.0925 µM]	-8%	u	115%	u
Cc1cc(OCc2ccc(C(=O)n3cccn3)o2)ccc1Cl	24µM*	-18%[59 µM]	-5%[57.1 µM]	0	26%	21%
CN(CCC1CCCCO1)C(=O)CCc1nnc(CCc2ccccc2)o1 (configuration not stated)	0%	x	-1%	-7	25%	-2%
COc1ccc(NC(=S)NCC(O)c2ccccc2)c(OC)c1 (configuration not stated)	-10%	11%[59 µM]	-24%	0	17%	-7%
C#CCOCCOCCOCCNc1nc(N2CCN(C(=O)[C@H](Cc3ccc(O)cc3)n3cc([C@@H](N)C(C)CC)nn3)CC2)nc(N2CCN(C(=O)[C@H](CCCCN)n3cc([C@@H](N)CO)nn3)CC2)n1 (some centres not stated)	-5%	-5%[12.7 µM]	40µM*	-10	40%	50µM*
O=S(=O)(c1ccccc1C(F)(F)F)N1CCN(c2nc(-c3ccccc3)nc3ccccc23)CC1	x	x	-7%	x	0%	x
Cc1[nH]n(-c2ccc(F)cc2)c(=O)c1C=Nc1ccc(S(=O)(=O)N(C)C)cc1	7%	20%[59 µM]	-7%	0	27%	1%
N=c1n(CCN2CCCC2)c2ccccc2n1CC(O)c1ccc(Cl)c(Cl)c1 (configuration not stated)	24µM*	u	u	-11	52%	-5%
C#CCOCCOCCOCCNc1nc(N2CCN(C(=O)CCCCCCCCCCNC(=O)[C@H]([C@@H](C)CC)n3cc(CCCCN=C(N)N)nn3)CC2)nc(N2CCN(C(=O)CCCCCCCCCCNC(=O)[C@H]([C@@H](C)CC)n3cc(CCCCN=C(N)N)nn3)CC2)n1	x	-9%[2.33 µM]	x	x	x	50µM*
Cc1[nH]c(SCC(=O)c2c(N)n(C)c(=O)n(C)c2=O)nc1Cc1ccccc1	-9%	x	-19%	-3	26%	x
Nc1c(Cl)ncnc1N/N=C/c1ccccn1	-11%	u	28µM*	-7	-19%	5.6µM*
COCCCNC(=O)c1ccc(Cn2c(=O)c3ccccc3n(Cc3c(C)cc(C)cc3C)c2=O)cc1	x	4%[59 µM]	-10%	x	27%	6%
O=C(Nc1nc(-c2ccco2)c(-c2ccco2)s1)c1c(F)cccc1Cl	-24%	u	50µM*	1	u	40µM*
O=C(Oc1cccc2cccnc12)c1ccco1	-7%	26%[59 µM]	-17%	5	28%	71µM*

Compound activity (PubChem)
